PubChem BioAssay (EPA / NIEHS)
Inconclusive results are not listed. Calls of active or inactive are those of the source. How the source made its calls, unless noted: active means hit-call score of the fitted dose curve at least 0.9, where 1 is the maximum; inactive means score below 0.9.

Columns and labels:
[1] = BSK_3C_VCAM1: BioMAP Diversity Plus: 3C Assay for Vascular cell adhesion molecule 1 (VCAM1) Biomarker Activity (AID 2282999); conditions: BioMAP 3C HUVEC, VCAM1 ELISA, cytokine-stimulated; actives raise or lower the signal
Summary of the method: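 Activity fitted in both directions relative to DMSO, with ELISA measurement of the surface marker on primary HUVEC (3C) at 24 h post-treatment; parallel SRB staining (0.1% SRB, TCA-fixed, 560 nm) flagged overt cytotoxicity.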

[2] = BSK_4H_Eotaxin3: BioMAP Diversity Plus: 4H Assay for Eotaxin 3 Biomarker Activity (AID 2283000); conditions: primary human endothelial cells (HUVEC); actives raise or lower the signal
Summary of the method: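 Human umbilical vein endothelial cells (BSK_4H system) dosed with test chemical; Eotaxin-3 (CCL26) measured by ELISA 24 h after dosing. Bidirectional curve fitting relative to DMSO negative control as baseline.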

[3] = read-out: Intercellular Adhesion Molecule 1 (ICAM1), ICAM1 (gene 3383); assay: BSK_3C_ICAM1: BioMAP Diversity Plus: 3C Assay for Intercellular Adhesion Molecule 1 (ICAM1) Biomarker Activity (AID 2283003); conditions: primary human endothelial cells (HUVEC); actives raise or lower the signal
Summary of the method: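 Using DMSO as baseline, bidirectional curve fitting was applied to ICAM-1 ELISA signals from HUVEC in the 3C system, measured 24 h after compound addition.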

[4] = BSK_3C_Proliferation: Cell Proliferation Assessment in the BioMAP Diversity Plus: 3C Assay (AID 2283006); conditions: primary human endothelial cells (HUVEC);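 on AC50: potency may reflect either rise or fall in cell number versus DMSO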
Summary of the method: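 Measured here: sulforhodamine B (0.1%) staining of TCA-fixed sub-confluent umbilical vein endothelial cultures 48 h post-dosing, absorbance 560 nm. DMSO served as negative control and baseline; both signal gain and loss were modelled.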

[5] = target: Peroxisome proliferator-activated receptor gamma (Homo sapiens) (UniProt P37231); assay: ATG_PPARg_TRANS: Attagene TRANS-FACTORIAL HepG2 Assay for human Peroxisome Proliferator-activated Receptor-gamma (PPARg) (AID 2283007; active means hit-call score of the fitted dose curve at least 0.9, where 1 is the maximum)
Summary of the method: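 Multiplexed reporter transcription units in HepG2, 24 h dosing, reporter transcripts quantified by fluorescent RT-PCR and capillary electrophoresis. Increase over DMSO scored.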

[6] = target: Nuclear receptor subfamily 1 group I member 2 (Homo sapiens) (UniProt O75469); assay: ATG_PXR_TRANS: Attagene TRANS-FACTORIAL HepG2 Assay for human Pregnane X Receptor (PXR) (AID 2283008; active means hit-call score of the fitted dose curve at least 0.9, where 1 is the maximum)
Summary of the method: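 Transient HepG2 transfectants carrying multiplexed reporter transcription units; PXR activity read through a Gal4 chimera. 24 h exposure. RT-PCR/CE fluorescence; upward curve fit referenced to DMSO.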

[7] = target: human RAR-related Orphan Receptor gamma (RORg), RORC (gene 6097) (UniProt P51449); assay: ATG_RORg_TRANS: Attagene TRANS-FACTORIAL HepG2 Assay for human RAR-related Orphan Receptor gamma (RORg) (AID 2283011; active means hit-call score of the fitted dose curve at least 0.9, where 1 is the maximum)
Summary of the method: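 Reporter transcripts from a transfected RORg-GAL4 chimera in HepG2 cells were quantified 24 h after dosing by RT-PCR, 6-FAM labelling, HpaI digestion and capillary electrophoresis; increases over DMSO baseline were fitted.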

[8] = target: Retinoic acid receptor RXR-alpha (Homo sapiens) (UniProt P19793); assay: ATG_RXRa_TRANS: Attagene TRANS-FACTORIAL HepG2 Assay for human Retinoid X Receptor alpha (RXRa) (AID 2283012; active means hit-call score of the fitted dose curve at least 0.9, where 1 is the maximum)
Summary of the method: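 Chimeric NR-GAL4 trans-activation in HepG2, 24 h treatment; reporter transcripts quantified by fluorescence on capillary electrophoresis, analysed for upward change from DMSO.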

[9] = target: human Thyroid Receptor alpha (THRa1), THRA (gene 7067) (UniProt P10827); assay: ATG_THRa1_TRANS: Attagene TRANS-FACTORIAL HepG2 Assay for human Thyroid Receptor alpha (THRa1) (AID 2283014; active means hit-call score of the fitted dose curve at least 0.9, where 1 is the maximum)
Summary of the method: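 Transcripts from GAL4-UAS-driven reporters, measured after 24 h compound exposure by RT-PCR plus capillary electrophoresis of 6-FAM-labeled fragments, were fitted for gain of signal relative to DMSO. Cells: transiently transfected HepG2 expressing NR-Gal4 chimeras.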

[10] = read-out: E-selectin (Homo sapiens) (UniProt P16581); assay: BSK_3C_Eselectin: BioMAP Diversity Plus: 3C Assay for Eselectin Biomarker Activity (AID 2283015); conditions: primary human endothelial cells (HUVEC); actives raise or lower the signal
Summary of the method: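 E-selectin ELISA readout, fitted bidirectionally relative to DMSO, taken 24 h post-dosing in HUVEC cultures of the 3C system. Overt cytotoxicity tracked with sulforhodamine B staining of parallel wells.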

[11] = read-out: Interleukin-1 alpha (IL1a), IL1A (gene 3552); assay: BSK_BE3C_IL1a: BioMAP Diversity Plus: BE3C Assay for Interleukin-1 alpha (IL1a) Biomarker Activity (AID 2283016); conditions: primary human bronchial epithelial cells; actives raise or lower the signal
Summary of the method: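 Measured in human lung primary bronchial epithelial cells: IL-1a by ELISA at 24 h after dosing, with bidirectional fitting against DMSO.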

[12] = read-out: Monocyte Chemoattractant Protein-1 (MCP1), CCL2 (gene 6347); assay: BSK_3C_MCP1: BioMAP Diversity Plus: 3C Assay for Monocyte Chemoattractant Protein-1 (MCP1) Biomarker Activity (AID 2283017); conditions: primary human endothelial cells (HUVEC); actives raise or lower the signal
Summary of the method: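 MCP-1 was measured by ELISA 24 h after dosing in primary HUVEC 3C cultures and fitted in both directions relative to DMSO; cytotoxicity was checked by SRB total-protein staining in parallel wells.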

[13] = read-out: Human Leukocyte Antigen - DR isotype (HLADR), HLA-DRA (gene 3122); assay: BSK_3C_HLADR: BioMAP Diversity Plus: 3C Assay for Human Leukocyte Antigen - DR isotype (HLADR) Biomarker Activity (AID 2283019); conditions: primary human endothelial cells (HUVEC); actives raise or lower the signal
Summary of the method: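 Bidirectional fitting against DMSO was applied to the HLA-DR ELISA signal from human umbilical vein endothelial cells, 24 h post-dose. Cytotoxicity came from parallel SRB total-protein staining; 3C proliferation was counted by SRB at 48 h.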

[14] = target: human Peroxisome Proliferator-activated Receptor alpha (PPARa), PPARA (gene 5465) (UniProt Q07869); assay: ATG_PPARa_TRANS: Attagene TRANS-FACTORIAL HepG2 Assay for human Peroxisome Proliferator-activated Receptor alpha (PPARa) (AID 2283001; active means hit-call score of the fitted dose curve at least 0.9, where 1 is the maximum)
Summary of the method: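 Transfected HepG2 cells treated with test chemical for 24 h. RNA isolated, reverse-transcribed with oligo(dT), PCR-amplified, FAM-labelled and HpaI-digested. Fragments sized by capillary electrophoresis; gain-of-signal fit relative to DMSO.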

[15] = target: human Retinoid X Receptor beta (RXRb), RXRB (gene 6257) (UniProt P28702); assay: ATG_RXRb_TRANS: Attagene TRANS-FACTORIAL HepG2 Assay for human Retinoid X Receptor beta (RXRb) (AID 2283013; active means hit-call score of the fitted dose curve at least 0.9, where 1 is the maximum)
Summary of the method: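 After a 24 h incubation with test chemical, transfected HepG2 cells carrying NR-Gal4 fusions and GAL4-UAS reporter transcription units yield RNA whose reporter cDNA is FAM-labelled, HpaI-cut and sized by capillary electrophoresis; increases over DMSO are scored.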

[16] = target: human Peroxisome Proliferator-activated Receptor delta (PPARd), PPARD (gene 5467) (UniProt Q03181); assay: ATG_PPARd_TRANS: Attagene TRANS-FACTORIAL HepG2 Assay for human Peroxisome Proliferator-activated Receptor delta (PPARd) (AID 2283002; active means hit-call score of the fitted dose curve at least 0.9, where 1 is the maximum)
Summary of the method: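 Cell-based TRANS reporter: HepG2, transient MRTU transfection, 24 h exposure. Readout = reporter mRNA (RT-PCR/CE, 6-FAM). Gain-of-signal fit vs DMSO control.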

[17] = read-out: Monocyte Chemoattractant Protein-1 (MCP1), CCL2 (gene 6347); assay: BSK_4H_MCP1: BioMAP Diversity Plus: 4H Assay for Monocyte Chemoattractant Protein-1 (MCP1) Biomarker Activity (AID 2283018); conditions: primary human endothelial cells (HUVEC); actives raise or lower the signal
Summary of the method: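 Primary human umbilical vein endothelium is exposed to chemical for 24 h before MCP-1 is assayed by ELISA. Concentration-response fitted bidirectionally relative to DMSO.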

[18] = target: Retinoic acid receptor alpha (Homo sapiens) (UniProt P10276); assay: ATG_RARa_TRANS: Attagene TRANS-FACTORIAL HepG2 Assay for human Retinoic Acid Receptor alpha (RARa) (AID 2283005; active means hit-call score of the fitted dose curve at least 0.9, where 1 is the maximum)
Summary of the method: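 Reporter transcripts, measured by RT-PCR with fluorescent labeling and capillary electrophoresis after 24 h dosing, reflect activity of an exogenous human RARa–GAL4 fusion in transiently transfected HepG2. Fitted for increase relative to DMSO.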

[19] = target: human Retinoic Acid Receptor gamma (RARg), RARG (gene 5916) (UniProt P13631); assay: ATG_RARg_TRANS: Attagene TRANS-FACTORIAL HepG2 Assay for human Retinoic Acid Receptor gamma (RARg) (AID 2283009; active means hit-call score of the fitted dose curve at least 0.9, where 1 is the maximum)
Summary of the method: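 Gain-of-signal relative to DMSO is reported from fluorescent capillary electrophoresis of RT-PCR reporter products. These came from HepG2 cells expressing transfected RARg-GAL4 chimeras with UAS reporters, harvested 24 h after dosing.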

[20] = target: human Retinoic Acid Receptor beta (RARb), RARB (gene 5915) (UniProt P10826); assay: ATG_RARb_TRANS: Attagene TRANS-FACTORIAL HepG2 Assay for human Retinoic Acid Receptor beta (AID 2283004; active means hit-call score of the fitted dose curve at least 0.9, where 1 is the maximum)
Summary of the method: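 Induction of reporter mRNA from a chimeric RARb-Gal4 construct was measured by RT-PCR, FAM labelling, HpaI digestion and capillary electrophoresis. Measurements followed 24 h compound treatment of transiently transfected human HepG2 liver cells, with DMSO as baseline.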

Measured: AC50

human Peroxisome Proliferator-activated Receptor delta (PPARd), PPARD (gene 5467), sequence (Q03181 whole entry, looked up): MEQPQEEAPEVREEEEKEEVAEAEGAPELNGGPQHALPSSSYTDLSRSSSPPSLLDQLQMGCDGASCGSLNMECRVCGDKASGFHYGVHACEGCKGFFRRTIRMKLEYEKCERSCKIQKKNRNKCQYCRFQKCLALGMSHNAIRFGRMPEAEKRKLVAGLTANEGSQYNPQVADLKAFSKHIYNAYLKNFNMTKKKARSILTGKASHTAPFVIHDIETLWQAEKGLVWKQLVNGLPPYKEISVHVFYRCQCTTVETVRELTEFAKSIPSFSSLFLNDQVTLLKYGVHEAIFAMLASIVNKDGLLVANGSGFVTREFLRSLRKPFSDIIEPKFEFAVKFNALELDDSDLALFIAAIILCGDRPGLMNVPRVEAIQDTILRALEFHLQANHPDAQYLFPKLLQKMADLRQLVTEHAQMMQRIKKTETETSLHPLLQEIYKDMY
human Peroxisome Proliferator-activated Receptor alpha (PPARa), PPARA (gene 5465), sequence (Q07869 whole entry, looked up, the tested form may be a part): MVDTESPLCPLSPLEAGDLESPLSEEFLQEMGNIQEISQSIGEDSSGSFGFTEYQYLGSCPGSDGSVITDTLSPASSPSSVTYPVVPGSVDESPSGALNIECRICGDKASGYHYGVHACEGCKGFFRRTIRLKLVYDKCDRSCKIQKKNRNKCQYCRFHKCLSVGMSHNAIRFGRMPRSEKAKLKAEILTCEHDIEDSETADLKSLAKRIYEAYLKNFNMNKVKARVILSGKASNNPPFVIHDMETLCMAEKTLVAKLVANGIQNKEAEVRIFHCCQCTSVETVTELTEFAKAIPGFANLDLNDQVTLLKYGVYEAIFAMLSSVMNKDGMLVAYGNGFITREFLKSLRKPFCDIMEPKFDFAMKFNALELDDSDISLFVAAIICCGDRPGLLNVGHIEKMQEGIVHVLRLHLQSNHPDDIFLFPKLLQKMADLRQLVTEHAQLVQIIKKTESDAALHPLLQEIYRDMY
E-selectin (Homo sapiens), sequence (P16581 whole entry, looked up): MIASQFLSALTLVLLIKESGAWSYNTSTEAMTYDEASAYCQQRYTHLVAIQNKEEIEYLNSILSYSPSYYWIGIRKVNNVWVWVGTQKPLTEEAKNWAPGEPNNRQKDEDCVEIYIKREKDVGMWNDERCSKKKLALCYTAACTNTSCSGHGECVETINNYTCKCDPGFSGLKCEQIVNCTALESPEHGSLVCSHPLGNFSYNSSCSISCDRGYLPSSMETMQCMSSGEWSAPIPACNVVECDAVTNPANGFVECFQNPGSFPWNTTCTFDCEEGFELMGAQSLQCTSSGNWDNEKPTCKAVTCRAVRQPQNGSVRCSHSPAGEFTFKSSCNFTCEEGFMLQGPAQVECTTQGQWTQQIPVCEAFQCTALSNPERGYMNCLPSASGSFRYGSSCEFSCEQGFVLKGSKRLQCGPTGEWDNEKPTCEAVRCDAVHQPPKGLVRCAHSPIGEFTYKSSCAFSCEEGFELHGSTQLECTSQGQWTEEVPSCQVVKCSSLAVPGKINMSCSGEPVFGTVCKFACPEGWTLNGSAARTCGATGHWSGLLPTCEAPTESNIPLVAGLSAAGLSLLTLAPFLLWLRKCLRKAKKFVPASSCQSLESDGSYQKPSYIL
Peroxisome proliferator-activated receptor gamma (Homo sapiens), sequence (P37231 whole entry, looked up): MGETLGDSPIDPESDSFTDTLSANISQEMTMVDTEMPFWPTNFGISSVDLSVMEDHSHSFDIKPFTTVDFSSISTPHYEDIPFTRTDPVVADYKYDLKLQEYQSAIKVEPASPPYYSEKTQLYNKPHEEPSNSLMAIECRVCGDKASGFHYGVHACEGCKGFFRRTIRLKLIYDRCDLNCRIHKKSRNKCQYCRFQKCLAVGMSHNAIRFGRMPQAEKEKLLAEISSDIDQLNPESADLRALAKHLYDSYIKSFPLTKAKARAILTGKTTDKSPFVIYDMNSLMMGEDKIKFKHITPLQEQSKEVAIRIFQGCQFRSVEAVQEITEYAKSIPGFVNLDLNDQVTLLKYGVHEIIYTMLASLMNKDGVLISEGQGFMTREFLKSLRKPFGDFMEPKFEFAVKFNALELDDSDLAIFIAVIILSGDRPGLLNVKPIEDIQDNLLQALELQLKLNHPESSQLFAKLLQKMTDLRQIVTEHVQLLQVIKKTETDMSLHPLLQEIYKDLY
human Retinoid X Receptor beta (RXRb), RXRB (gene 6257), sequence (P28702 whole entry, looked up, the tested form may be a part): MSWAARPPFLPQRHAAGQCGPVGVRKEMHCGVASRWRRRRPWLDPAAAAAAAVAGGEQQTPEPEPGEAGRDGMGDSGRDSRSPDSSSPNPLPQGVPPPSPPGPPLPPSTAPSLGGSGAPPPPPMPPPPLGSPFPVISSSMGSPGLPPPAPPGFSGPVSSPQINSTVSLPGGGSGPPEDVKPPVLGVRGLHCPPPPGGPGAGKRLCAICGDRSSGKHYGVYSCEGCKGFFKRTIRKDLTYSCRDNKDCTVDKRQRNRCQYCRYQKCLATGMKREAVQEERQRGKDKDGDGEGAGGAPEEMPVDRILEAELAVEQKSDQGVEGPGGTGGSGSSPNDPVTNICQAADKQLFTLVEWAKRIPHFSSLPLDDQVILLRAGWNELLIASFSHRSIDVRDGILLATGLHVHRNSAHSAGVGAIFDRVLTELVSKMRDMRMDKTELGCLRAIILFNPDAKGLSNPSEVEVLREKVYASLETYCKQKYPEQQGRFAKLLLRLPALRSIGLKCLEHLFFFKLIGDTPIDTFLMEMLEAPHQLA
human Retinoic Acid Receptor gamma (RARg), RARG (gene 5916), sequence (P13631 whole entry, looked up, the tested form may be a part): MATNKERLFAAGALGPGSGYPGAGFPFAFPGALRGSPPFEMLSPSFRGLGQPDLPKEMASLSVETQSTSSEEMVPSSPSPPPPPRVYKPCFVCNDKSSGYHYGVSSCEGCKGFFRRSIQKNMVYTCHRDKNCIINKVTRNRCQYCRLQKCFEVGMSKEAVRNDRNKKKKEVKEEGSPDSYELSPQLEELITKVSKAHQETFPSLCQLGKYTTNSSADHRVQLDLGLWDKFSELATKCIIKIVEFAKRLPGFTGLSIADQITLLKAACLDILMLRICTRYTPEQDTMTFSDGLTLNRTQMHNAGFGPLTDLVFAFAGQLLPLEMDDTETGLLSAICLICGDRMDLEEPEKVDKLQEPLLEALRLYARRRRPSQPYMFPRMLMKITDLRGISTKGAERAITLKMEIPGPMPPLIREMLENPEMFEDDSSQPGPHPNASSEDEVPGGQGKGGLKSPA
Retinoic acid receptor RXR-alpha (Homo sapiens), sequence (P19793 whole entry, looked up, the tested form may be a part): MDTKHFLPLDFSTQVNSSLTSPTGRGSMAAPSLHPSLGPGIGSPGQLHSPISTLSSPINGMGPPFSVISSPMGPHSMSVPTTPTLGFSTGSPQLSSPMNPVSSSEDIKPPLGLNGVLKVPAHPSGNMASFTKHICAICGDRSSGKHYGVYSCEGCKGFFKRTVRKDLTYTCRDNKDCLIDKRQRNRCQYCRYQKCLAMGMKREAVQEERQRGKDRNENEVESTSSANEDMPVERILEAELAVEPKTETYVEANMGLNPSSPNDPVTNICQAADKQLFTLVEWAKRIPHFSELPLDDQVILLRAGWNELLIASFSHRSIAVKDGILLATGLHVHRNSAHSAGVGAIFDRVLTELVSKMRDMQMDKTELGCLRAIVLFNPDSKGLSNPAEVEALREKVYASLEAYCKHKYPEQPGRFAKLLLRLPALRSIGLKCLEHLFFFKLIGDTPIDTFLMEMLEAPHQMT
human Thyroid Receptor alpha (THRa1), THRA (gene 7067), sequence (P10827 whole entry, looked up, the tested form may be a part): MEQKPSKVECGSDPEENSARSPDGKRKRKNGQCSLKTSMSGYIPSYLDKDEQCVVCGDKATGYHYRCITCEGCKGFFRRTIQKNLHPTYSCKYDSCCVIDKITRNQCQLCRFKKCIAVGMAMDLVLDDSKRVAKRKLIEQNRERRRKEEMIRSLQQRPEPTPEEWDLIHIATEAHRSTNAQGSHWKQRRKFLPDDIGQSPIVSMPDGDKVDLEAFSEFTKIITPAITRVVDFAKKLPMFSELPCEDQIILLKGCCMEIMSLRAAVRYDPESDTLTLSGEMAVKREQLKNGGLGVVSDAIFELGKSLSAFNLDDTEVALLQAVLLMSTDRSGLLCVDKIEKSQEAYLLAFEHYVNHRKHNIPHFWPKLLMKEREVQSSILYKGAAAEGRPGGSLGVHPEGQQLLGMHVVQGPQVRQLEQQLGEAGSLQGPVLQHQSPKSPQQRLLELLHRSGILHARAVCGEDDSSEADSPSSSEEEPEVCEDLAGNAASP
human RAR-related Orphan Receptor gamma (RORg), RORC (gene 6097), sequence (P51449 whole entry, looked up, the tested form may be a part): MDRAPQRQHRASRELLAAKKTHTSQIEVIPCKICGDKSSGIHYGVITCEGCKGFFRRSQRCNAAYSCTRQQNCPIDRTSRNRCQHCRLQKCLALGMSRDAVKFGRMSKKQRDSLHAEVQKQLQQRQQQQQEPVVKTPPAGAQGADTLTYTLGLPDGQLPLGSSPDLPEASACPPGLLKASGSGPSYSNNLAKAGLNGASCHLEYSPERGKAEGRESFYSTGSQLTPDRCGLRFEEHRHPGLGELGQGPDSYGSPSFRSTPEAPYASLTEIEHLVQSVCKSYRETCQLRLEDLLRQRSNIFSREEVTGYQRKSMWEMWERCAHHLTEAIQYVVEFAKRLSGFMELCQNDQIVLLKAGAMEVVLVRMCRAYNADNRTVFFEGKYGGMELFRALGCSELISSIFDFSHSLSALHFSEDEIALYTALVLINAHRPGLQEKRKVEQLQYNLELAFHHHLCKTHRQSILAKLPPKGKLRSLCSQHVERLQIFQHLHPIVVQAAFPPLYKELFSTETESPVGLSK
Nuclear receptor subfamily 1 group I member 2 (Homo sapiens), sequence (O75469 whole entry, looked up, the tested form may be a part): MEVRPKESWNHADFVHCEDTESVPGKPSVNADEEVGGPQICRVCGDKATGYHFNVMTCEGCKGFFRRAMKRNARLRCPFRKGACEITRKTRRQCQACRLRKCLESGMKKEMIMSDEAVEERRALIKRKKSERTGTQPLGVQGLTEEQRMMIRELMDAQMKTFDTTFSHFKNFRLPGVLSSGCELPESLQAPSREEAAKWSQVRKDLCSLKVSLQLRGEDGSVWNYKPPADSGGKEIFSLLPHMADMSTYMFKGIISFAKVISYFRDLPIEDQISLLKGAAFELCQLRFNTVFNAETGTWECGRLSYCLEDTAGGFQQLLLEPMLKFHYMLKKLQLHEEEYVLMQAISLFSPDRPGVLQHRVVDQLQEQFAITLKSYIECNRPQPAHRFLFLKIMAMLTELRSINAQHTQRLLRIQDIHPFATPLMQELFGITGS

CC(Cl)(Cl)C(=O)O
not listed: [14] | [15] | [16] | [17] | [18] | [19] | [20]
inactive: all other assays above

Cc1ccc([N+](=O)[O-])cc1C
not listed: [5] | [7] | [9] | [16] | [17] | [18] | [19] | [20]
inactive: all other assays above

CC(C)(C)OOC(C)(C)C
inactive: [1] | [2] | [16] | [3] | [4] | [8] | [9] | [10] | [11] | [12] | [13]

CCN(CC)c1ccccc1
not listed: [5] | [7] | [8] | [9] | [16] | [18] | [19] | [20]
inactive: all other assays above

COP(=O)(O)OC
active: [6] 27.2 µM
not listed: [8] | [14] | [15] | [20]
inactive: all other assays above

OCC(F)(F)OC(F)(F)C(F)(F)OC(F)(F)CO
not listed: [7] | [9] | [14] | [18]
inactive: all other assays above

COCCOCCO
inactive: [1] | [2] | [14] | [3] | [4] | [10] | [11] | [12] | [17] | [13]

O=C(O)C1C(C(=O)O)C2(Cl)C(Cl)=C(Cl)C1(Cl)C2(Cl)Cl (stereo unspecified)
not listed: [5] | [7] | [8] | [15] | [16] | [18] | [19] | [20]
inactive: all other assays above

CC(C)(C)c1ccccc1OP(=O)(Oc1ccccc1)Oc1ccccc1
inactive: [16] | [8] | [15] | [11]
active: [1] 28.6 µM | [2] 26.2 µM | [3] 31.9 µM | [4] 20 µM | [5] 3.63 µM | [6] 0.156 µM | [10] 7.83 µM | [12] 20 µM | [13] 20 µM

Nc1ccc([N+](=O)[O-])cc1Cl
not listed: [7] | [9] | [14] | [17] | [18] | [19] | [20]
inactive: all other assays above

CCOP(=S)(OCC)SCn1nnc2ccccc2c1=O
active: [5] 28.5 µM | [6] 0.716 µM | [10] 20 µM | [13] 33.7 µM
not listed: [14] | [15] | [16] | [18] | [19] | [20]
inactive: all other assays above

CCOc1ccc(C(C)(C)COCc2cccc(Oc3ccccc3)c2)cc1
active: [4] 0.697 µM | [6] 4.88 µM
not listed: [7] | [14] | [16] | [17] | [18] | [19] | [20]
inactive: all other assays above

O=P(Oc1ccccc1)(Oc1ccccc1)Oc1ccccc1
inactive: [16] | [3] | [8] | [15] | [9] | [10] | [11]
active: [1] 27.6 µM | [2] 33.8 µM | [4] 24.9 µM | [5] 5.5 µM | [6] 0.693 µM | [12] 33.5 µM | [13] 33.1 µM

O=C(O)C(Cl)Cl
not listed: [6] | [14] | [15] | [18] | [19] | [20]
inactive: all other assays above

CCCCN(CCCC)SN(C)C(=O)Oc1cccc2c1OC(C)(C)C2
inactive: [16] | [8] | [11]
active: [1] 28.4 µM | [2] 29.3 µM | [3] 29.8 µM | [4] 19.8 µM | [5] 12.3 µM | [6] 16 µM | [15] 68.3 µM | [10] 22.9 µM | [12] 30.6 µM | [17] 26 µM | [13] 29.8 µM

c1ccc(OP(Oc2ccccc2)Oc2ccccc2)cc1
not listed: [8] | [9] | [15] | [16] | [18] | [19] | [20]
inactive: all other assays above

CCOP(=S)(OCC)SCSCC
inactive: [1] | [2] | [3] | [4] | [5] | [8] | [10] | [11] | [12] | [13]
active: [6] 9.51 µM | [15] 48.2 µM

O=[N+]([O-])c1ccc(Cl)c(Cl)c1
active: [5] 16 µM
not listed: [6] | [7] | [14] | [16] | [18] | [20]
inactive: all other assays above
